These results are taken from PubChem BioAssay AID1578 (Sanford-Burnham Center for Chemical Genomics, 2009).

SMILES strings stand for the structures. The whole screen tested about 290,000 compounds, of which about 3,000 (1%) were called active. The sample holds actives, similar compounds and a random draw of the others, so the mix is not that of the screen. Values without a mark were called inactive. Rule as the data show it: active = inhibition mostly above about 36% (no sharp cut-off); inactive = mostly below about 34%.

The assay can be described thus: inhibition of NOD1-driven NF-kB reporter – cell-based, luminescence, uHTS, primary screen (AID 1578).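 Also: HEK-293T reporter cells stimulated with the NOD1 agonist gamma-tri-DAP.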 The conditions noted are these: NOD1-driven NF-kB luciferase reporter cells, at 4 µM, hits give high values. (A reporter such as luciferase makes a cellular process visible.)
Take `CCc1cccc(NC(=O)CCS(=O)(=O)c2ccc3c(c2)NC(=O)CO3)c1`: the inhibition was -12.9%.

Take `CCOC(=O)c1c(-c2ccc(C)cc2)csc1NC1=NS(=O)(=O)c2ccccc21`: the inhibition is 24%.

In the case of `O=C(c1ccc(Cl)c(S(=O)(=O)N2CCCCCC2)c1)N1CCCC1`, the inhibition was 0.4%.

For the compound `CC(C)=CC1C=C(C)C(C)C2C(=O)NNC(=O)C12` (stereo not given), the inhibition was 10.4%.

For the compound `CC(=O)NC1CC2CCC(C1)N2Cc1ccc(C)cc1` (stereo not given), the inhibition is -106%.

Regarding `Cc1ccc2sc(N(CCCN(C)C)C(=O)CCS(=O)(=O)c3ccccc3)nc2c1C`, the inhibition is -27%.

As for `COc1ccc(/C=C2\COc3ccccc3C2=O)c(OC)c1`, the inhibition is -27.3%.

For the compound `Cc1nc(CN(C)C(=O)c2cc(COc3c(F)cccc3F)on2)cs1`, the inhibition is -40.5%.

For `CCCCCCCN(C(=O)CCl)c1cccc(C)c1`, the inhibition is 57.4% (active).

Take `CCN(CC)C(=O)c1ccc(-c2nnc(Nc3ccc(O)cc3)c3ccccc23)cc1`: the inhibition was 43%.

On to `Fc1ccc(OCc2nn[nH]n2)c(F)c1`, for which the inhibition is -9.1%.

With `CC(=O)c1c(C)[nH]c(C(=O)OCC(=O)NCCc2ccc(F)cc2)c1C`, the inhibition was -0.8%.

Turning to `Nc1nonc1C(=O)N/N=C/c1ccc(Br)o1`, the inhibition was -6%.

With `NNC(=O)c1cccn(Cc2cccc(C(F)(F)F)c2)c1=O`, the inhibition was -7.3%.

Regarding `CSCCC(NC(=O)c1cccc(C)c1)C(=O)O` (stereo not given), the inhibition was 2%.

With `Cc1ccc(-c2csc(N(C)C(=O)c3c(C)nn(-c4ccccc4)c3Cl)n2)cc1`, the inhibition is 33.6%.

As to `CCSc1nnc(NC(=O)C2CCCCC2)s1`, the inhibition was -31.5%.

Turning to `CN(C)c1ccc(/C=N/Nc2nncc3ccccc23)cc1`, the inhibition was 15%.

As to `CS(=O)(=O)N(Cc1ccc(Cl)cc1)c1ccc(C(=O)NCCC2=CCCCC2)cc1`, the inhibition is 9.1%.

On to `COc1ccc(/C=C2\SC(=O)N(CCNC(=O)Cc3coc4cc(OC)ccc34)C2=O)cc1`, for which the inhibition was -10.8%.

Regarding `COc1cccc2c1C(=O)c1c(O)c3c(c(O)c1C2=O)C[C@@](O)(C(=O)CO)C[C@@H]3O[C@H]1C[C@H](N)[C@H](O)[C@H](C)O1`, the inhibition is 78.6% (active).

`CCOC(=O)NC(=O)/C(C#N)=N\Nc1cccc(Cl)c1`: the inhibition is 55.7% (active).

For `Cc1ccc(C(=O)Nc2ccc(CC(=O)O)cc2)o1`, the inhibition is -4.8%.

In the case of `NC(=O)C1=C[C@@H](c2csc3ccccc23)C[C@@H](OCCCCO)O1`, the inhibition was -3.6%.

`COc1cccc(-c2c[nH]c(=O)[nH]c2=O)c1`: the inhibition was -6.8%.

`COC(=O)C1CN(C(=O)COc2ccccc2)c2ccccc2O1` (stereo not given): the inhibition is 15.9%.

On to `Cc1ccc(CNC(=O)C2CCC(=O)N2Cc2ccc(C)cc2)cc1` (stereo not given), for which the inhibition was 0.2%.

As to `CCCC[C@@H]1CNC(=S)N1CCc1cccc(F)c1`, the inhibition is -29.2%.

As to `O=C(CNc1ccccc1)N/N=C/c1ccc([N+](=O)[O-])o1`, the inhibition is 35%.

`CC(=O)Nc1ccc(N=Cc2c(O)c(C(=O)Nc3ccccc3)cc3ccccc23)cc1`: the inhibition was 39.6%.

Take `Cc1csc(NC(=O)c2cc3c(s2)CCCC3)n1`: the inhibition is -106%.

`Cc1cccc(NC(=S)NNc2ncc(C(F)(F)F)cc2Cl)c1`: the inhibition was 34.9%.

For `O=C(N[C@@H]1CCC(=O)N(CC[C@H](Oc2ccccc2)c2ccccc2)CC1)OCc1ccccc1`, the inhibition was 53.8%.

Take `C=CCN=c1scc(-c2ccc3c(c2)NC(=O)CO3)n1/N=C(\C)c1ccccn1`: the inhibition is 50.6% (active).

As to `COc1ccc(CNC(=O)C2(CC(=O)NC(C)(C)C)CCCC2)cc1`, the inhibition is 4.9%.

For the compound `C/C(=N\N=C(/N)SC1CC(=O)N(c2ccc(Br)cc2)C1=O)c1cccs1` (stereo not given), the inhibition was 87.7% (active).

For `COc1ccc(/C=C2/Sc3ccc(C(=O)NCCCN4CCOCC4)cc3NC2=O)cc1OC`, the inhibition was 29.5%.

For `O=C(NC1CCN(S(=O)(=O)c2cccc(F)c2)CC1)c1ccc(F)cc1`, the inhibition is -9.7%.

Consider `Cc1cc(C)cc(OCC(=O)Nc2ccncc2)c1`, for which the inhibition was 30.1%.

Consider `O=Nc1c(O)n(Cc2cccc(Cl)c2)c2ccccc12`, for which the inhibition was 34.1%.

`Cc1ccc(-n2c([S-])c(C(=O)NC(C)c3ccccc3)[n+]3ccccc23)cc1` (stereo not given): the inhibition was -40.2%.

Take `Nc1ccc(Br)cc1C(NCC(=O)O)c1ccccc1` (stereo not given): the inhibition was -19%.

Turning to `COc1ccc2c(C)cc(SC3CCOC3=O)nc2c1` (stereo not given), the inhibition was -1.1%.

As to `Nc1cccc2nc3ccccc3cc12`, the inhibition was -65%.

As for `O=[N+]([O-])c1ccc(Sc2nnnn2-c2ccccc2)c(Cl)c1`, the inhibition was -1%.

Consider `O=C(N/N=C/c1ccccn1)c1ccccc1`, for which the inhibition was -39%.

As for `O=C(NCCc1ccccc1)c1cc2ncc(Br)cn2n1`, the inhibition was -28.5%.

As to `CCc1ccc(OCC(=O)N/N=C(\C)c2ccccc2OC(F)F)cc1`, the inhibition is -2.9%.

For `O=C(/C=C/c1ccccc1)NCCc1ccc2c(c1)OCCO2`, the inhibition was -27.8%.

`CCOCCOC(=O)Cn1cnc2scc(-c3ccc(C)cc3)c2c1=O`: the inhibition is -15.2%.

`COc1ccc(CN2C(=O)C(C)N(C(=O)c3c(F)cccc3F)c3ccccc32)cc1` (stereo not given): the inhibition was 6.5%.

Turning to `CCCSc1nc(SCC(=O)NCc2ccccc2)c2c3c(sc2n1)COC(C)(C)C3`, the inhibition is -25.4%.

Turning to `Cc1ccc(SCC(=O)Nc2cc([N+](=O)[O-])ccc2O)cc1`, the inhibition was 77.2% (active).

As to `CCOC(=O)N1CCN(S(=O)(=O)/C=C/c2ccccc2)CC1`, the inhibition was 9.2%.

On to `C=C1CCC[C@]2(C)C[C@H]3OC(=O)C(CN4CC(C)OC(C)C4)[C@H]3C[C@@H]12` (stereo not given in full), for which the inhibition was -4.7%.

Regarding `CCCc1cc(=O)n2[nH]c(NC(=O)c3ccco3)nc2n1`, the inhibition was 1.1%.

Turning to `CC(=O)c1c(C)[nH]c(C(=O)Nc2nc(-c3ccc(Cl)cc3)cs2)c1C`, the inhibition was 66.1%.

On to `Cc1nn(-c2ccccc2)c(C)c1C(=O)OCC(=O)N1CCN(S(=O)(=O)c2ccccc2)CC1`, for which the inhibition was -0.7%.

Take `Cc1nc(N2CCN(c3ccccn3)CC2)c2c(C)c(C(=O)Nc3c(F)cc(F)cc3Br)sc2n1`: the inhibition was -28.6%.

Regarding `O=C(CCCN1C(=O)/C(=C/c2cccs2)SC1=S)Nc1ccccn1`, the inhibition is 63.6% (active).

`COc1ccc(NC(=O)Cn2ncn3nc(-c4ccc(OC)cc4)cc3c2=O)cc1`: the inhibition was -72%.

`NC(=O)CN1C(=O)C(O)(CC(=O)/C=C\C=C\c2ccccc2)c2ccccc21` (stereo not given): the inhibition was 17.8%.

Turning to `COc1ccc2c(c1)c(CC(=O)Nc1nnc(C3CC3)s1)c(C)n2C(=O)c1ccc(Cl)cc1`, the inhibition is 64.9% (active).

Consider `Cc1cccc(C)c1NC(=S)NCCc1ccc(O)c(O)c1`, for which the inhibition is -28.1%.

Regarding `CCOc1ccc(OCC)c(S(=O)(=O)n2cc(C)nc2CC)c1`, the inhibition was -17.2%.

For `CC(C)CCOc1ccc(Cl)cc1CN1CCOCC1`, the inhibition is -26.5%.

Turning to `CC(=O)N1[C@H](Cc2ccccc2)C=C[C@]1(C)C(=O)NCCN1CCOCC1`, the inhibition was 22.4%.

For `C=CCSc1nc(C)c(Cc2cccc3ccccc23)c(=O)[nH]1`, the inhibition was 41.9% (active).

Regarding `COc1cccc2sc(Nc3nnc(-c4cccs4)o3)nc12`, the inhibition is 84.7% (active).

For the compound `CN1C2CCC1/C(=C\c1ccc(F)cc1)C(=O)/C2=C/c1ccc(F)cc1`, the inhibition is 77.7% (active).

Regarding `COCCn1nnnc1C(CC(C)C)N1CCN(c2ccccc2)CC1` (stereo not given), the inhibition is -24.8%.

Consider `CC(C)Sc1nnc(NC(=O)C2CC2)s1`, for which the inhibition is 37.9% (active).

On to `O=C(Nc1cccc(Cl)c1)c1cc(N=Nc2ccc([N+](=O)[O-])cc2Cl)ccc1O`, for which the inhibition was 95.3% (active).

In the case of `O=C(NC1=NCCS1)C1COc2ccccc2O1` (stereo not given), the inhibition was 82.7% (active).

Regarding `O=C(Cc1c(O)c2ccccc2oc1=O)c1ccc(C(F)(F)F)cc1`, the inhibition is -10.7%.

`O=C(Nc1nc(-c2cccs2)cs1)c1ccc(Cl)s1`: the inhibition was -18.7%.

On to `COc1cccc(CNS(=O)(=O)c2ccc3c(c2)CC(C)N3C(=O)C2CC2)c1` (stereo not given), for which the inhibition was 11.6%.

As to `COc1ccc(Cl)cc1NC(=O)CN1C(=O)CSC1=O`, the inhibition was -3.2%.

With `CCOc1cccc(C(=O)Nc2ccc(S(=O)(=O)Nc3cc(C)on3)cc2)c1`, the inhibition was -2%.

`CSc1ccc(/C=N/S(=O)(=O)c2ccccc2)cc1`: the inhibition was 3.8%.

`COc1cc(/C=C2/C(=O)NN(c3ccc(F)cc3)C2=O)cc(Cl)c1O`: the inhibition is 12.2%.

For the compound `CCN(C(=O)COC(=O)/C=C/c1cccc(Br)c1)C1CCS(=O)(=O)C1` (stereo not given), the inhibition was -18.9%.

Consider `COc1ccc(C(=O)NNC(=O)Nc2ccc(C)cc2)cc1`, for which the inhibition was -1.6%.

Consider `CC(C)(C)c1cc(CN2CCC(O)CC2)cc(C(C)(C)C)c1O`, for which the inhibition was 36.7%.

`N#C/C(=C\c1ccc(OCc2ccccc2)cc1)C(=O)Nc1nc2c(s1)CCN(Cc1ccccc1)C2`: the inhibition was -24.8%.

With `Cc1c(NC(=S)NC(=O)CC(C)C)c(=O)n(-c2ccccc2)n1C`, the inhibition is -31.4%.

Consider `CCn1c(=O)c(C(=O)Nc2cnccn2)c(O)c2ccccc21`, for which the inhibition was 7.9%.

For `O=[N+]([O-])c1cc(C(F)(F)F)ccc1Sc1ccccn1`, the inhibition is -1.5%.

On to `Cc1nnc(N/N=C/C(C)c2ccccc2)[nH]c1=O` (stereo not given), for which the inhibition was -10%.

As to `Cc1ccc(C)c2sc(NC(=O)CN3C(=O)CCC3=O)nc12`, the inhibition was 14.9%.

For the compound `CCCCN1C=CC(=C2C(=O)c3ccccc3C2=O)C=C1`, the inhibition was 95.3% (active).

On to `CCN1CCN(CC(=O)c2c[nH]c3ccc(C)cc23)CC1`, for which the inhibition is -10.6%.

For the compound `CN(C)c1ccc(C2CC(=O)C=C(Nc3ccccc3N)C2)cc1` (stereo not given), the inhibition was -11.3%.

Regarding `Cc1cccc(C(=O)C2CCN(S(=O)(=O)c3cccc(C(=O)O)c3)CC2)c1`, the inhibition is 12.2%.

On to `CCCCCCc1cc2cc(C(=O)Nc3cccc(OC)c3)c(=O)oc2cc1O`, for which the inhibition is 59.9%.

As to `COc1ccc([N+](=O)[O-])cc1NC(=S)Nc1ccccc1`, the inhibition was 4.9%.

As for `Cc1ccc2c(c1)CCCN2C(=O)Nc1ccc2c(c1)OCO2`, the inhibition was -2.3%.

Regarding `Cc1cc(-c2ccc(C)c(S(=O)(=O)NCc3ccc(Br)cc3)c2)on1`, the inhibition is 72.5% (active).

For the compound `FC(F)(F)c1ccc(/C=N/NC(=S)NC2CCCCC2)cc1`, the inhibition is -19.8%.

As for `COCc1[nH]nc2c1C(c1ccc(OC)c(OC)c1)C(C#N)=C(N)O2` (stereo not given), the inhibition is -5.1%.

For orientation: inhibition means the drop in the measured response relative to a control, in per cent.
